# In the library only some 2.5% were active in any assay of this set; here they are far more common.
# Cruzain inh noDet – cruzain (T. cruzi) inhibition without detergent; P25779; purified cruzain, Z-FR-AMC fluorescence, no detergent; Potency, µM, for inactives: max response, negative = inhibition, actives largely listed as inhibitors; 200,000 compounds, 2.3% hits;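 also: plate controls were enzyme without inhibitor for no effect and buffer without enzyme for full effect; nearly all actives have a fitted effect of over 40% in size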
# Target sequence (P25779 123-467 limits assumed): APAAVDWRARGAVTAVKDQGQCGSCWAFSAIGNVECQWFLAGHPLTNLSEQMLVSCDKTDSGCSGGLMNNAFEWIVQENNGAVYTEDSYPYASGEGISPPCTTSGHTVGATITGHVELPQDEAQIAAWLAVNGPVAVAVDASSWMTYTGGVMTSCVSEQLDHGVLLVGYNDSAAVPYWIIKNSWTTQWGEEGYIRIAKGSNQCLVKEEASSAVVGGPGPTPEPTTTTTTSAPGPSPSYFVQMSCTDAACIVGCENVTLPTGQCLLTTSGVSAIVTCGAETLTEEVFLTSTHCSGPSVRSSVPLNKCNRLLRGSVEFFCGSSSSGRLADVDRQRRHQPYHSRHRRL
#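 Detergent-free condition (0.00005% Triton X-100) in acetate buffer pH 5.5 with DTT. 1.5 nM enzyme and compound were pre-mixed 15 min, then 2 uM Z-FR-AMC substrate added; reaction progress from fluorescence change between first and third reads (60 s).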
# Cruzain inh Det – inhibitors of Trypanosoma cruzi cruzain with detergent; purified cruzain, Z-FR-AMC fluorescence, 0.01% Triton; Potency, µM, for the others: max response, negative = inhibition, actives largely listed as inhibitors; 200,000 compounds, 0.43% hits; AID 1478;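 also: plate controls were neutral wells for no effect and buffer without enzyme for full effect; nearly all actives have a fitted effect of over 40% in size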
#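 15 min RT preincubation of 1.5 nM cruzain with compound, then 2 uM Z-FR-AMC added; kinetic AMC fluorescence, 60 s delta. Triton X-100 0.01%, pH 5.5.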
# Active calls of the source: *; ? = inconclusive. Calls follow the shape of the dose curve; as a rule, active = well fitted curve in the direction sought with a large enough effect; inconclusive = small, poorly fitted or top-dose-only effect, or another doubt; inactive = no such curve, though single readings can be large; an effect the other way counts as inactive or inconclusive. Potency is read from the fitted curve at half-maximal effect.
SMILES,Cruzain inh noDet,Cruzain inh Det
CN(CC(=O)O)Cc1c(O)c(Cl)cc(Cl)c1Cl,8.2%,1.3%
COc1ccc(OC)c(C2C=C(C34CC5CC(CC(C5)C3)C4)NC(=S)N2)c1 (configuration not stated),25.1µM*,-2.1%
CCc1ccccc1N1CC(c2nc3ccccc3n2Cc2cccc(C)c2)CC1=O (configuration not stated),?,-11.3%
NC1=NC2(CCCCC2)N=C(Nc2ccc(Br)cc2)N1,20µM*,28.2µM*
CCCC(=O)NCc1ccc2c(c1)cc(C)n2C,4.3%,6.7%
O=C(N/N=C/C=C/c1ccco1)c1cccnc1,-2.6%,-9.7%
COC(=O)c1ccc(C(NC(=O)OCc2ccccc2)/C(F)=C/[C@@H](C)C(=O)NCc2cc(F)cc(F)c2)cc1 (some centres not stated),-2.8%,-1.4%
CCOc1ccc(N(CC)S(=O)(=O)c2cc(Br)cc3c2N(C(C)=O)C(C)C3)cc1 (configuration not stated),?,-4.9%
COc1cccc([C@@H]2Oc3ccc(Br)cc3C[C@H]2OC(=O)Nc2ccc(C)c(Br)c2)c1,-5.5%,2.2%
CCCOc1ccc(CN(C(=O)c2cc(=O)c3ccc(C)cc3o2)C2CCS(=O)(=O)C2)cc1 (configuration not stated),?,-5.7%
Cc1ccc(NC(=S)/N=C(\N)Nc2nc(C)c3ccccc3n2)cc1C,?,-2.3%
CSc1nc(NCc2ccco2)c2sc3nc(C(C)C)c4c(c3c2n1)CC(C)(C)OC4,-3.6%,-1.3%
C=C[C@]1(C)C[C@H](OC(=O)CO)[C@]2(C)C3C(=O)CC[C@]3(CC[C@H]2C)[C@H](C)[C@H]1O (some centres not stated),-7.2%,2.4%
C=C1C(=O)OC2C1CC/C(C)=C/CCC1(C)OC21 (configuration not stated),-0.9%,4.3%
COc1ccc2cc3cc(C(=O)N4CCN(Cc5ccc6c(c5)OCO6)CC4)oc3nc2c1,0.4%,31.6µM*
O=C1/C(=C/c2ccc(N3CCCC3)cc2)NC(=S)N1C1CC1,4.2%,-5.3%
CC(C)c1ccc(/C=C/C(=O)Nc2nncs2)cc1,?,-5.2%
COc1ccc(NC(=O)[C@@H]2[C@@H]3C(=O)N(C4CCCCC4)C(=O)[C@@H]3C3c4ccccc4C=CN32)cc1 (some centres not stated),15.8µM*,-1.9%
COc1ccc(-c2cc3ccccc3oc2=O)cc1NC(=O)c1ccc([N+](=O)[O-])o1,-22.4%,-3.6%
O=[N+]([O-])c1ccc(N2CCN(S(=O)(=O)c3ccccc3)CC2)cc1NCC1CCCO1 (configuration not stated),12.0%,-4.2%
O=C1CSC(c2nn(-c3ccccc3)cc2-c2cc3ccccc3oc2=O)N1Cc1ccco1 (configuration not stated),?,25.1µM*
O=C(Nc1nc(-c2ccccc2)cs1)C1c2ccccc2Oc2ccccc21,20µM*,4.6%
O=C(Nc1ccccc1-c1nnn(CC(=O)N2CCCc3ccccc32)n1)c1ccc(Cl)cc1,31.6µM*,-6.4%
CCc1ccccc1N1CC(c2nc3ccccc3n2CCOc2ccc(Cl)c(C)c2)CC1=O (configuration not stated),-14.4%,-8.2%
O=[N+]([O-])c1cccc2ccc(/C=C/c3ccc(Cl)cc3)nc12,10µM*,-4.7%
SMILES,Cruzain inh noDet,Cruzain inh Det
Cc1ccc(/C=C(\C#N)C(=O)Nc2cccc(Cl)c2)o1,10µM*,-0.2%
COc1ccc(NS(=O)(=O)c2ccc(NC(=S)NC(=O)/C=C/c3ccccc3)cc2)nn1,31.6µM*,-12.8%
CCOc1ccc(NC(=O)CSc2cc(C)c3ccccc3n2)cc1,-3.6%,2.5%
O=C(CSc1ncc(-c2ccccc2)[nH]1)Nc1cccc(C(F)(F)F)c1,16.8%,-12.6%
COCCCNC(=O)CCCn1c(SCC(=O)c2ccc(F)cc2)nc2c(sc3ccccc32)c1=O,-8.5%,1.1%
CCc1ccc(C(=O)c2c(N)c(-c3nc(-c4ccc5c(c4)OCO5)cs3)c3ccccn23)cc1,2.51µM*,-2.0%
COC(=O)c1c(C)ccc2c(O)c3c(cc12)C(=O)c1c2c(cc(O)c1C3=O)[C@@]1(C)O[C@@](C)(O2)[C@@H](O)[C@H](N(C)C)[C@H]1O,2.5%,4.3%
COCCn1c(=O)cnc2cnc(Nc3ccccc3)nc21,-9.4%,-6.6%
Cc1ccc(C(=O)CN2CCC(NC(=O)C3CCCCC3)CC2)cc1,?,25.1µM*
COc1ccc(C2=CC(c3ccc(OC)c(OC)c3)NC(=S)N2)cc1 (configuration not stated),-2.2%,3.5%
Cc1cccc(NC(=O)c2sc3nc4n(c(=O)c3c2C)N=C(c2ccc(F)cc2)CS4)c1C,5.8%,0.3%
CCOc1ccc(CNS(=O)(=O)c2ccc3c(c2)CCCN3C(C)=O)cc1OC,-10.4%,-0.6%
COc1cccc(C(=O)NC2=NCCS2)c1,-5.0%,0.3%
Cn1c(NC(=S)Nc2ccccc2)nc2ccccc21,?,0.6%
N#CCC(=N)N1CCN(c2ccccc2)CC1,-4.3%,-2.6%
CCOc1ccc(C(=O)NC(=S)Nc2ccccc2N2CCOCC2)cc1Br,15.8µM*,-3.5%

# Screening results as filed in PubChem BioAssay.
